Data as given in the supplement of paper PMC6378613.

Compound: Cc1ccc(-c2ccc3c(ccc4sc5c(c43)NC[C@@H](C)NC5=O)n2)cn1
Test: kinase activity remaining relative to vehicle control; higher = less inhibition
Procedure: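 In vitro radiometric kinase profiling of the MK2 inhibitor PF-3644022 at 0.1, 1 and 10 µM against a panel of kinases (MRC International Centre for Kinase Profiling, Dundee). Read-out is % kinase activity remaining relative to the vehicle control, mean of n=2.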

Chain of UniProt Q16513 (Q16513 whole entry, looked up): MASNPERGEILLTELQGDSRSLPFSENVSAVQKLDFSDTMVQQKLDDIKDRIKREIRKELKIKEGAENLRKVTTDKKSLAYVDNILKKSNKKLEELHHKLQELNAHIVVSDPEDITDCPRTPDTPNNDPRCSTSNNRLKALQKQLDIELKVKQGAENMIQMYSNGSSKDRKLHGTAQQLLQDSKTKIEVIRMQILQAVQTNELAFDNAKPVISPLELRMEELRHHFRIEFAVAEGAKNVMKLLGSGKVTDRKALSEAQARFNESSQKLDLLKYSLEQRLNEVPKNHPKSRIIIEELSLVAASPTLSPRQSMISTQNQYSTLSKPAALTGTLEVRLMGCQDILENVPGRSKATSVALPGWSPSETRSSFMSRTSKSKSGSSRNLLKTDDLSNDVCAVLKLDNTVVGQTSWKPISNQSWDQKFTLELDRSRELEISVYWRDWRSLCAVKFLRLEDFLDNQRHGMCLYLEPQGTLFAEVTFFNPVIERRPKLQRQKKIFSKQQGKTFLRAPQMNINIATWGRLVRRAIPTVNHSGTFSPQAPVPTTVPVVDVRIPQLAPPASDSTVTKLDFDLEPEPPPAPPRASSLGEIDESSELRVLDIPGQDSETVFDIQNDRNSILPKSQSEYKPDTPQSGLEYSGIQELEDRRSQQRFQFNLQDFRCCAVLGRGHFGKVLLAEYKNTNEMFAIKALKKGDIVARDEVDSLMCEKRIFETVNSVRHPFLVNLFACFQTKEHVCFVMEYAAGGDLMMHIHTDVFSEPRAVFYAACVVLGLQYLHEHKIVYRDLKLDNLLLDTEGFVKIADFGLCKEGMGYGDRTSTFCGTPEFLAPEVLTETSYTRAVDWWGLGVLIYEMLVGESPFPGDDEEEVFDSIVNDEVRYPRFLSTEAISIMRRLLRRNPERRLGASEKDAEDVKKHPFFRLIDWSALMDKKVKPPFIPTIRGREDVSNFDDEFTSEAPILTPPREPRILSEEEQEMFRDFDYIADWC
Chain of UniProt Q13177 (Q13177 whole entry, looked up): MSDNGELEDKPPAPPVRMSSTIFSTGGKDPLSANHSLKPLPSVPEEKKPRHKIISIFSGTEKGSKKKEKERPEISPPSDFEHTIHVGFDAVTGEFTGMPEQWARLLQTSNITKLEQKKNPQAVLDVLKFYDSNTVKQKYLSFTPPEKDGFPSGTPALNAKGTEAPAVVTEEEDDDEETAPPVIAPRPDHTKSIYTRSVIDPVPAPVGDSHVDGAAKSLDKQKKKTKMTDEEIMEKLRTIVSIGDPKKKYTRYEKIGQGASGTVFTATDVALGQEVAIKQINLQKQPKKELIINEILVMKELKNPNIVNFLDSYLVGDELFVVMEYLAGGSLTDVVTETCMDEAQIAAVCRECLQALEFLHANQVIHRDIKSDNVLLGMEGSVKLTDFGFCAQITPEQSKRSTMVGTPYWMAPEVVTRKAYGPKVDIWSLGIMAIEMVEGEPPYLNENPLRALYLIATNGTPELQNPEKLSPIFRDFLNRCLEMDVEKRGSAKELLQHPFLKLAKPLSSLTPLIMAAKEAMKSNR
Chain of UniProt O00141 (O00141 whole entry, looked up): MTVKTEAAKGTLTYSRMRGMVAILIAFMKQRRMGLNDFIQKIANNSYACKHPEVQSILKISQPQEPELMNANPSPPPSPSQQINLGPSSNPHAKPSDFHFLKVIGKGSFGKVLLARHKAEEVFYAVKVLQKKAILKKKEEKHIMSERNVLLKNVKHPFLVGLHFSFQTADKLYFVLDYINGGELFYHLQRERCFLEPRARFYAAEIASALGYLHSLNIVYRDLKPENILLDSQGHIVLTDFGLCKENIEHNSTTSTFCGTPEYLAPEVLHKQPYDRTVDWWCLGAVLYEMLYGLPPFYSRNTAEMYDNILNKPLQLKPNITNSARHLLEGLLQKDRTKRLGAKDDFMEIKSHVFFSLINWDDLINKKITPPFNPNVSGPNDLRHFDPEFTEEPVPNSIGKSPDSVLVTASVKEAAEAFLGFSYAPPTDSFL
Chain of UniProt O43781 (O43781 whole entry, looked up): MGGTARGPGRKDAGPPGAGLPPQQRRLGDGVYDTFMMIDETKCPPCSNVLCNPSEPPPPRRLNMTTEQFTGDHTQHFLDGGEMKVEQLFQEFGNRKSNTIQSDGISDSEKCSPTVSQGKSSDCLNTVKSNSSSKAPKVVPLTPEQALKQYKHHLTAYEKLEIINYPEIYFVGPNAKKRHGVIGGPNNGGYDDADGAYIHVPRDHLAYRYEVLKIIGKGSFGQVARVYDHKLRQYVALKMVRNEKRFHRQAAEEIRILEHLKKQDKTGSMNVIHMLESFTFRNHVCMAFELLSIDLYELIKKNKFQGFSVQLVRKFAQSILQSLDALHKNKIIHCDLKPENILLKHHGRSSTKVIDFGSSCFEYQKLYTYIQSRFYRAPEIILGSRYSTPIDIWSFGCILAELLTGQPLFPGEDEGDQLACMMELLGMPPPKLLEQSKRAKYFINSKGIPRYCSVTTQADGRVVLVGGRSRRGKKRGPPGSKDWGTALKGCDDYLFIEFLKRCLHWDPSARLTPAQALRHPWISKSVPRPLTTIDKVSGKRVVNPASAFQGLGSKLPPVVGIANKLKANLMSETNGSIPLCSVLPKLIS
Chain of UniProt P50750 (P50750 whole entry, looked up): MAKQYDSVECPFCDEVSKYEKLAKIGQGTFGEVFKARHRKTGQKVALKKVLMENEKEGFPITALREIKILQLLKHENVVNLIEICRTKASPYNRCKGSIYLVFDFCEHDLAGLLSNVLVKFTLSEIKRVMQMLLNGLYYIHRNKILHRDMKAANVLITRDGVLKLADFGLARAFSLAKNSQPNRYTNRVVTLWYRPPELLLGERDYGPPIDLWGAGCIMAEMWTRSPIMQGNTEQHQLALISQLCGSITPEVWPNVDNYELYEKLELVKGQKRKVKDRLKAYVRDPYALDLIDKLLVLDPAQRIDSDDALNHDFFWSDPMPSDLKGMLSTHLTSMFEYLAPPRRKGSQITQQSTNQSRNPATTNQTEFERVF
Chain of UniProt P04629 (P04629 whole entry, looked up): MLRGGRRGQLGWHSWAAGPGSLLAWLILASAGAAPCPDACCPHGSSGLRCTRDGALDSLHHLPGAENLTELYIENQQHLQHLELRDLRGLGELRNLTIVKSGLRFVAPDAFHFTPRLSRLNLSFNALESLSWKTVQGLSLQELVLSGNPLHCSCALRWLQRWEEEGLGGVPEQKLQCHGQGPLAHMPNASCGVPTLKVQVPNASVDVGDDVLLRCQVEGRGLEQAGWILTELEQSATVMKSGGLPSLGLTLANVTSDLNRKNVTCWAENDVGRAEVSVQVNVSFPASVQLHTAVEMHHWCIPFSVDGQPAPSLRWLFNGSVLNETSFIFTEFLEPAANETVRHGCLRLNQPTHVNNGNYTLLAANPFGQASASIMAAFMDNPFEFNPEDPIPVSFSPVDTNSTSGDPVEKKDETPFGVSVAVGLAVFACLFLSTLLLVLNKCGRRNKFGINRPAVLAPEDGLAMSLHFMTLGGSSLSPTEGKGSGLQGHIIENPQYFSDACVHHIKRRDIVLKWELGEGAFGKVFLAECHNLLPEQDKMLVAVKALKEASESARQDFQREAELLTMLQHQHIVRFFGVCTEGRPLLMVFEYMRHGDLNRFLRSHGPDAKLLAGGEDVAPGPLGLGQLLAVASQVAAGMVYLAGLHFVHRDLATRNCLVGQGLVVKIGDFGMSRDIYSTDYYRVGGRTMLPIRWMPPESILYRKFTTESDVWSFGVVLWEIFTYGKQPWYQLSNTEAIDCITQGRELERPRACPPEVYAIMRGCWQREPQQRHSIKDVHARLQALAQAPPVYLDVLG
Chain of UniProt Q15118 (Q15118 whole entry, looked up): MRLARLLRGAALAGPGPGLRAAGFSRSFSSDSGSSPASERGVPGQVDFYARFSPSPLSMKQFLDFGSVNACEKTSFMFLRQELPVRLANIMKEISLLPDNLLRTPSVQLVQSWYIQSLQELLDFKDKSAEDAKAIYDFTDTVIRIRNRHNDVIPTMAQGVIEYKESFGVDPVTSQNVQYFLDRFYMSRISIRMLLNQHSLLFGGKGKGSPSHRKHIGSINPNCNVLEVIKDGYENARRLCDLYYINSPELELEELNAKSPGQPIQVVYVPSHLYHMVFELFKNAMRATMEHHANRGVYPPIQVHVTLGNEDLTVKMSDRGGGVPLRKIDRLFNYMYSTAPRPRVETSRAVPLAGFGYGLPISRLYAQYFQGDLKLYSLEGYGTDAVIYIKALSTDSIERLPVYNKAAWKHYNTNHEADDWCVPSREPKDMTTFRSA
Chain of UniProt P49760 (P49760 whole entry, looked up): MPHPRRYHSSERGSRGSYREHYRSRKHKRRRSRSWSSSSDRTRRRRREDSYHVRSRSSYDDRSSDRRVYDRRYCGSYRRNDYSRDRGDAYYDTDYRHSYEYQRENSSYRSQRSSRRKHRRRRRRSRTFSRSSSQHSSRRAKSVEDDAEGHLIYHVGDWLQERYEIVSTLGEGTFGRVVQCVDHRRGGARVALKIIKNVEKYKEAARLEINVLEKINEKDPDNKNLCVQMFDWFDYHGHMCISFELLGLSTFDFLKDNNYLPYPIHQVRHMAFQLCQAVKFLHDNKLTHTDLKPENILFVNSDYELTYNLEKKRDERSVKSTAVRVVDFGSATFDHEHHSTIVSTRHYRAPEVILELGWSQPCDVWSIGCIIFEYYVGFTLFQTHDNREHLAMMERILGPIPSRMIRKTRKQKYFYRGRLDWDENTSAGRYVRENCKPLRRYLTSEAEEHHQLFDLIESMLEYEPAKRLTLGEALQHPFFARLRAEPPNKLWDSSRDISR

Target	kinase activity remaining (inhibitor concentration 0.1 µM) [%]	kinase activity remaining (inhibitor concentration 1 µM) [%]	kinase activity remaining (inhibitor concentration 10 µM) [%]
SGK1 (UniProt O00141)	116	112	112
DYRK3 (UniProt O43781)	111	84	40
EPH-A2	90	95	76
PRK2 (UniProt Q16513)	108	101	81
CLK2 (UniProt P49760)	86	43	9
PDK1 (UniProt Q15118)	104	107	95
CDK9-Cyclin T1 (UniProt P50750)	109	96	51
ERK8 (UniProt Q8TD08)	96	79	38
CDK2-Cyclin A (UniProt P24941)	111	93	57
TrkA (UniProt P04629)	121	100	83
MST2 (UniProt Q13188)	131	135	100
PAK2 (UniProt Q13177)	102	103	93
Aurora A	126	102	84
